High-throughput results: PubChem BioAssay, several laboratories
KLF5 inh: inhibitors of KLF5 expression; DLD-1 KLF5 promoter-luciferase reporter, luminescence; inhibition, % at 5 µM; 0.23% of 290,000 active; AID 1700;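 active means inhibition above a per-plate limit of that plate's mean compound inhibition plus 3 SD, cut at about 60% in these data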;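 further: 0% = DMSO wells and 100% = LY294002 at 200 µM; higher means less KLF5 promoter-driven luciferase light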
IEC-6 cytotox: kills IEC-6 intestinal cells in KLF5 counter-screen. IEC-6 cytotoxicity, luminescence viability. inhibition, % at 5 µM. 0.78% of 290,000 active; in the data active means inhibition above about 22%;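 further: 0% = plate median of test compound wells and 100% = cytotoxic reference compound wells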
aSyn UTR inh: MLPCN primary screen, SNCA 5' untranslated region. 0.82% of 300,000 active. AID 1813. inhibition, % (tested at 7.5 µM). alpha-synuclein 5'UTR reporter, inhibitor activity; in the data active means inhibition above about 60%;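 further: H4 neuroglioblastoma cells stably carrying SNCA 5'UTR luciferase fusion; 0% = DMSO wells and 100% = positive control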
Ba/F3 V617F tox: loss of viability in JAK2V617F-driven Ba/F3 cells; AID 1446; Ba/F3 EpoR-JAK2V617F viability, ATP luminescence; 1.1% of 220,000 active; inhibition, % at 5.6 µM;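 active means inhibition above the campaign mean plus 3 SD over all tested compounds, cut at about 24% in these data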;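 further: cytokine-independent growth of Ba/F3 cells driven by EpoR plus mutant JAK2; 0% = DMSO-treated cells and 100% = JAK inhibitor I control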
APP 5UTR inh: APP translation inhibition; SH-SY5Y APP 5'UTR-luciferase reporter, luminescence; inhibition, % at 2 µM; 0.82% of 190,000 active;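 active means inhibition above a set limit, derived from the sample mean plus 3 SD, cut at about 45% in these data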
BaF3 tox: reduces parental Ba/F3 cell viability, JAK2V617F counter-screen; inhibition, % at 5.6 µM; 1.1% of 220,000 active; CellTiter-Glo ATP luminescence;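 active means inhibition above a per-campaign cutoff, the mean inhibition of all tested compounds plus 3 SD, cut at about 27% in these data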;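 further: 0% = DMSO wells and 100% = JAK Inhibitor I control wells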
Starred values were filed as active, the others as inactive; . = no result shown. In the library only some 2.2% were active in any assay of this set; here they are far more common.

SMILES	KLF5 inh	IEC-6 cytotox	aSyn UTR inh	Ba/F3 V617F tox	APP 5UTR inh	BaF3 tox
CC(=O)c1cccc(NC(=O)CSc2ccc(-c3ccccn3)nn2)c1	-16.2	-2.8	68.8*	.	.	.
NCCCn1c(C(=O)c2cc(Cl)c(N)c(Cl)c2)c2ccc([N+](=O)[O-])cc2[n+]1[O-]	.	.	100.5*	.	.	.
CC1CCCN(c2ccc([N+](=O)[O-])cc2C(=O)c2ccccc2)C1 (configuration not stated)	41.6	45.1*	84.1*	77.0*	93.9*	79.1*
CC1=CS(=O)(=O)CC1SC(=S)N(C)C1CCS(=O)(=O)C1 (configuration not stated)	11.2	-1.7	-23.9	-0.8	6.2	1.0
CN(C)c1ccc(/C=N/N2CCN(c3ccccn3)CC2)cc1	-42.2	2.1	-125.8	34.7*	.	56.5*
COc1ccc(OC)c(/C=N/NC(=O)c2[nH]ncc2Br)c1	-94.2	-1.2	-1.5	-5.0	.	-1.5
O=C(O)c1ccc(Cl)c(S(=O)(=O)NCC2CCCO2)c1 (configuration not stated)	-21.6	-1.5	-1.0	2.4	57.2*	3.1
CN(C)c1ccc(NC(=O)CN2CCN(CC(=O)Nc3ccc(F)cc3)CC2)cc1	-22.0	2.2	-12.0	-0.8	-4.3	6.6
c1ccc(CN2CCC(Nc3ncnc4sccc34)CC2)cc1	-9.9	3.9	-9.7	-0.2	-0.1	5.4
CCOC(=O)NC(=O)/C(N=Nc1ccc(C(F)(F)F)cc1)=C(\C)O	-19.1	1.5	-9.7	4.1	15.4	13.9
CC(C)(C)Nc1nc2nonc2nc1NC(C)(C)C	-25.3	-2.4	9.2	34.6*	.	33.5*
Cc1ccc(NC(=O)CSc2nnc3ccc(-c4cccnc4)nn23)cc1	.	.	16.5	.	.	.
CN(C)C=Nc1ccc2nn(-c3ccccc3)nc2c1	-143.0	10.4	-211.4	3.3	-78.6	6.7
COC(=O)Cc1c(C(=O)OC)nnn1-c1cccc(C(F)(F)F)c1	-6.1	-1.1	11.1	0.4	-1.6	3.9
O=C(OCc1nc2ccccc2s1)C1CCN(S(=O)(=O)c2cccs2)CC1	-37.0	-1.1	-43.9	1.5	-29.4	96.2*
COc1ccc(NC(=O)CN(C)C(=O)c2cccc(S(=O)(=O)Nc3ccc(OC)cc3)c2)cc1	.	.	10.6	.	.	.
COc1ccc(COC(=O)c2cc([N+](=O)[O-])ccc2N2CCOCC2)cc1F	.	.	68.3*	.	.	.
CCN1CCN(Cc2ccc(NC(=O)c3ccc(C)c(NC(=O)c4c[nH]c5cc(C(F)(F)F)ccc5c4=O)c3)cc2C(F)(F)F)CC1	.	.	112.6*	.	.	.
Cc1ccc(NS(=O)(=O)c2ccc3c(c2)NC(=O)CCS3)c(Br)c1	-14.4	6.8	27.7	.	.	.
O=C(O)CCCC(=O)Nc1ccc(C(=O)NCc2cccnc2)cc1	-15.9	-2.5	14.2	-0.9	-29.2	3.7
CCN1CCN(CC2COc3ccccc3O2)CC1 (configuration not stated)	-11.7	3.5	-11.2	.	.	.
COc1ccccc1N1CCN(c2ccc3ccccc3n2)CC1	-51.5	6.2	-53.3	.	.	.
O=Cc1ccc2cccnc2n1	19.9	5.9	-18.7	3.0	0.9	4.5
CC1(C)Cc2nc(-c3ccccc3)nc(SCC(=O)N3CCOCC3)c2CO1	-18.5	0.2	-0.1	.	.	.
Cc1cccc(CS(=O)(=O)Cc2ccc(C(=O)NC(C)c3ccccc3)o2)c1 (configuration not stated)	-0.3	-6.5	13.9	.	.	.
SMILES	KLF5 inh	IEC-6 cytotox	aSyn UTR inh	Ba/F3 V617F tox	APP 5UTR inh	BaF3 tox
CCOc1ccc(S(=O)(=O)N2c3ccccc3CC2C)cc1 (configuration not stated)	54.5	67.0*	92.6*	77.0*	93.7*	75.6*
CCOc1ccc(NC(=O)CC)cc1	-12.1	-1.9	16.1	-1.8	9.1	5.0
O=C(N/N=C/c1cc(Br)c(O)c(Br)c1O)c1ccc2c(c1)OCCO2	-19.6	12.1	38.8	.	.	.
NC(=O)c1ccc(N2CCN(S(=O)(=O)c3ccccc3)CC2)c([N+](=O)[O-])c1	-28.2	10.8	-0.1	35.6*	12.0	38.0*
Clc1ccc(Nc2ncnc3ccc(Br)cc23)cc1	8.4	26.2*	-29.9	4.5	9.9	11.5
Cc1ccc2c(c1)C=CC(C)(C)S2=O (configuration not stated)	-10.0	-5.4	8.0	5.7	9.2	9.4
CCCSc1ccc2nc(-c3ccccc3)cn2c1	41.3	0.3	110.9*	8.2	-97.7	7.7
CCCN(CCC)C1=CC(=[N+]2CCCC2)CC(C)(C)C1	-9.4	19.5	6.3	88.2*	-1.6	71.8*
Cc1sc2ncnc(NC3CCN(Cc4ccccc4)CC3)c2c1C	-7.4	16.3	-25.6	32.5*	4.5	33.9*
C=CCN1C(=O)c2ccccc2Sc2ccc(C(=O)N3CCN(C)CC3)cc21	9.5	-7.3	0.7	-1.4	.	3.4
COc1ccc2oc(=O)c(-c3csc(Nc4ccc(O)cc4)n3)cc2c1	-51.9	5.2	-69.6	60.0*	7.5	28.0*
COc1ccc(N(CC(=O)Nc2ccc(C)cc2C)S(=O)(=O)c2c(C)n[nH]c2C)cc1	-10.0	-1.7	23.5	.	.	.
CCc1c(C)nc2ncnn2c1NCCc1ccccc1	-15.9	-0.3	-4.6	0.4	4.4	13.2
O=C(N/N=C/c1c(O)ccc2ccccc12)c1cccc(C(F)(F)F)c1	18.3	9.9	110.8*	3.5	79.3*	5.5
CCN(CC(=O)NCc1ccc(F)cc1)C(=O)/C=C/c1ccc(OC)cc1	-25.8	3.3	0.2	.	.	.
CC[n+]1c(/C=C2\C=C(C)CC(C)C2)sc2ccccc21 (configuration not stated)	-19.0	-1.3	-10.8	62.7*	5.1	62.7*
COc1ccc2ccccc2c1/C=N/NC(=O)c1cccc(Br)c1	11.8	6.8	-22.0	2.0	-5.2	4.5
CCn1c(SCC(=O)Nc2ccccc2)nnc1-c1cccs1	-21.7	-5.9	8.2	-3.2	.	-2.5
O=C(O)CSc1ncnc2sc3c(c12)CCCC3	-19.9	2.2	-7.8	-1.1	-12.7	89.8*
O=C1OCCC1Sc1nnc(-c2ccc(Cl)cc2Cl)o1 (configuration not stated)	31.2	4.4	89.5*	1.9	.	-1.6
Cn1c(N=Nc2ccccc2)nc2ccccc21	-190.1	38.3*	-18.7	31.2*	-179.5	31.3*
O=C(CSC1=NCCN1)Nc1cccc(C(F)(F)F)c1	-17.2	3.3	-24.4	-0.1	1.8	2.7
Cc1c(C(=O)N/N=C/c2ccc(Cl)cc2)[nH]c2ccc(Cl)cc12	-5.4	11.3	-122.3	4.8	92.7*	8.6
CC(C)(O)C#Cc1ccc([C@@H]2C[C@H]3CN(c4ccccc4)C(=O)[C@]34CCCN24)s1	-1.9	4.3	3.1	2.0	81.6*	5.2
